High-throughput results: PubChem BioAssay, National Center for Advancing Translational Sciences (NCATS)
Shown are actives, neighbours in structure and some others; about 7.5% of the full set was active somewhere.
HCV inh = blocks hepatitis C virus | Potency, µM (series often up to 41.8 µM), for the others: at the highest dose activity change, negative = inhibition, most hits filed as inhibitors | actives 3.4% (n = 340,000) | Huh7.5.1 HCVcc-Cre infection, luciferase reporter, 44 h; note: potency is the fitted concentration of half-maximal effect; % is set by controls: 0 for no effect and ±100 for the full control effect
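Antiviral activity was scored by luciferase reporter output from cells infected with HCVcc-Cre (~0.5 moi) in presence of compound, 44 h infection period, cells seeded 1,000/well 4 h prior.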
FBPA Giardia inh = blocks Giardia fructose-bisphosphate aldolase activity; purified Giardia FBPA; Potency, µM (top dose mostly 59.6 µM), inactives show at the top dose activity, negative = inhibition, usual class: inhibitors; actives 0.71% (n = 290,000); note: potency is the fitted concentration of half-maximal effect; % is set by controls: 0 for no effect and ±100 for the full control effect; nearly all actives have a fitted effect of over 55% in size
Target sequence (A8B2U2 whole entry, looked up): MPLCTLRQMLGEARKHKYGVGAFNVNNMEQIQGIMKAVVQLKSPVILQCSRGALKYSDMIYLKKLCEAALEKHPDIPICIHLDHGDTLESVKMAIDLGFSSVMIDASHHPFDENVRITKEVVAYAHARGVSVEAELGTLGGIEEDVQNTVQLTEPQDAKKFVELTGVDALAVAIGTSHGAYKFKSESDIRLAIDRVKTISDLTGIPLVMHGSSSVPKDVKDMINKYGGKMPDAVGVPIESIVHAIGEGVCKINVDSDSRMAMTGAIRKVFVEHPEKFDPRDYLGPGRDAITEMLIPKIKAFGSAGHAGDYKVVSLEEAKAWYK
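40 nM FBPA preincubated 10 min at RT with compound (up to 57.5 uM final), then substrate plus GAPDH/TPI/NAD/arsenate coupling and diaphorase/resazurin added. Fluorescence read after 20 min at RT, 525/598 nm.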
FMDV antiviral = blocks foot and mouth disease virus | FMDV antiviral cell-based qHTS | Potency, µM (top dose mostly 57.9 µM), without a hit: top-dose activity change, negative = inhibition, usual class: inhibitors | actives 1.2% (n = 410,000) | AID 1159524; calls by dose curve; tested in HEK293T cells; note: read-out not given here; potency is the fitted concentration of half-maximal effect; % is set by controls: 0 for no effect and ±100 for the full control effect; nearly all actives have a fitted effect of over 45% in size
HCMV inh = inhibitors of human cytomegalovirus. HFF cells, HCMV-luciferase reporter, 72 h; active compounds read low. actives 4.5% (n = 410,000). activity change, negative = inhibition, % at 57.5 µM. AID 1259415; in the data active = activity change below about -60%; inconclusive = no clear call, values can overlap the other calls; inactive = above about -39%; note: % is set by controls: 0 for no effect and ±100 for the full control effect
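Luciferase read-out from HCMV-luciferase-infected HFFs (MOI 1 PFU/cell) 72 h post infection at 37C; compounds added after 16 h cell attachment; activity normalized between buffer-only basal and Salinomycin (10uM) inhibitor controls.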
VACV mCherry inh = vaccinia inhibition (mCherry reporter); Vaccinia virus mCherry reporter infection, fluorescence; Potency, µM (highest dose often 36.5 µM), for the others: at the highest dose activity change, negative = inhibition, most hits filed as inhibitors; actives 0.63% (n = 310,000); calls by dose curve; tested in A549 cells; note: potency is the fitted concentration of half-maximal effect; % is set by controls: 0 for no effect and ±100 for the full control effect; nearly all actives have a fitted effect of over 35% in size
VACV Venus inh = vaccinia inhibition (Venus reporter); Vaccinia virus Venus reporter expression, fluorescence; Potency, µM (titrated, usually from 36.5 µM), inactives show top-dose activity change, negative = inhibition, usual class: inhibitors; actives 0.46% (n = 330,000); calls by dose curve; tested in A549 cells; note: potency is the fitted concentration of half-maximal effect; % is set by controls: 0 for no effect and ±100 for the full control effect; nearly all actives have a fitted effect of over 30% in size
HCV inh confirm = confirmation of hepatitis C virus inhibitors. shares compounds with HCV inh. HCVcc-Cre infectious virus cell assay, luciferase, inhibition. Potency, µM (top dose mostly 41.8 µM), for inactives: at the top dose activity, negative = inhibition, hits mostly inhibitors. actives 78% (n = 640); note: potency is the fitted concentration of half-maximal effect; nearly all actives have a fitted effect of over 80% in size
HCV cytotox = host cell cytotoxicity counter-screen for HCV inhibitors; shares compounds with HCV inh; HCV host cell line cytotoxicity counterscreen; actives 22% (n = 640); Potency, µM (doses to about 41.8 µM), for the others: top-dose activity change, negative = cytotoxicity, most hits filed as inhibitors;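 note: potency is the fitted concentration of half-maximal effect; 44 h compound exposure; % is set by controls: 0 for no effect and ±100 for the full control effect; nearly all actives have a fitted effect of over 55% in size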
* hit, by the source's call; i = inactive; ? = inconclusive; / = no result given; [ ] = dose if it differs, or a comment. Unless noted, calls come from the whole dose curve; as a rule, active = well fitted curve in the direction sought with a large enough effect; inconclusive = small, poorly fitted or top-dose-only effect, or another doubt; inactive = no such curve, though single readings can be large; an effect the other way counts as inactive or inconclusive.

SMILES	HCV inh	FBPA Giardia inh	FMDV antiviral	HCMV inh	VACV mCherry inh	VACV Venus inh	HCV inh confirm	HCV cytotox
CC(=O)N1CCN(Cc2nc3cc(NC(=O)c4cccs4)ccc3n2C)CC1	-11%	-10%	-11%	-6	-9%	0%	/	/
CCOC(=O)c1c(C)n(C)c2cc(Br)c(OC)cc12	7.9µM*	0%	-14%	-28	-16%	-8%	14µM*	16%
COc1cc2sc(C)nc2c2sccc12	2.2µM*	-12%	-14%	11	-17%	-10%	25µM*	43%
CCCOc1ccc(/C=C/C(=O)Nc2ccc([N+](=O)[O-])cc2)cc1	3.5µM*	-1%	5.6µM*	-70*	-18%	-10%	7.9µM*	20µM*
Nc1ccc2c(c1)C(=O)c1ccc(Br)cc1-2	?	/	-1%	45	-33%	-21%	-20%	-10%
CC(C)CN(C(=O)C(C)N1C(=O)c2ccccc2C1=O)c1c(N)n(Cc2ccccc2)c(=O)[nH]c1=O (centres undefined)	15%	/	-18%	-9	i	-18%	/	/
CCC(C)(C)NC(=O)CN(C(=O)C(=O)Nc1ccc2c(c1)OCCO2)N1CCOCC1	4%	1%	-4%	7	-15%	-13%	/	/
S=C(S)N1CCCC1	?	13µM*	-17%	-36	-5%	-23%	25µM*	28µM*
C=C(NC(=O)C(=C)NC(=O)c1csc(C2=NC3c4csc(n4)C4NC(=O)c5csc(n5)C(C(C)(O)C(C)O)NC(=O)C5CSC(=N5)/C(=C/C)NC(=O)C(C(C)O)NC(=O)c5csc(n5)C3(CC2)NC(=O)C(C)NC(=O)C(=C)NC(=O)C(=C)NC(=O)C(C(C)C)NC2C=Cc3c(C(C)O)cc(nc3C2O)C(=O)OC4C)n1)C(N)=O (centres undefined)	4µM*	/	?	-98*	-27%	-21%	2.5µM*	3.1µM*
CCOC(=O)c1c(CN2CCN(CCO)CC2)n(C)c2cc(Br)c(OC)cc12	2.8µM*	8%	-1%	-18	/	/	10µM*	19%
CCOc1ccccc1C(=O)Nc1ccc2nc(N3CCN(c4ncccn4)CC3)cc(C)c2c1	2.2µM*	/	8.9µM*	/	/	/	5µM*	-79%
CC(C)C(=O)c1cn(Cc2ccccc2C#N)c2ccccc12	?	4%	-26%	4	/	-5%	/	/
COc1cc2c(cc1OC)CN1CCc3cc(OC)c(OC)cc3C1C2 (centres undefined)	/	/	/	14	/	/	/	/
Cc1ccc2c(c1)c1c3n2CC(=C2C(=O)OC(C)(C)OC2=O)NC3CCC1 (centres undefined)	5µM*	?	/	-24	?	-11%	28µM*	-34%
COc1ccc(N=Nc2c(C)[nH]c3ccccc23)cc1	7.1µM*	/	49%	14	?	-19%	20µM*	-6%
O=C(Nc1cccc(C(F)(F)F)c1)C1Cc2c(-c3cccc(F)c3)ccnc2O1 (centres undefined)	/	/	?	6	-4%	-17%	/	/
Cc1ccc(C(=O)CC2(O)C(=O)N(Cc3ccccc3)c3ccc(Br)cc32)cc1 (centres undefined)	/	/	-8%	35	-8%[7.34 µM]	-3%[7.34 µM]	/	/
CCn1c(=NC(=O)C2COc3ccccc3O2)sc2c(C)ccc(OC)c21 (centres undefined)	?	-1%	?	?	/	/	13µM*	36%
CCn1c(=O)c(CCC(=O)NCC2CCCO2)c(C)c2c(C)nn(-c3ccc(C)cc3)c21 (centres undefined)	-29%	/	?	16	/	/	/	/
CN(CCO)c1cnccn1	8%	4%	-9%	22	i	-6%	/	/
Cc1cc(CSc2ccc(Cl)cc2)ccc1N	4µM*	/	15%	4	?	?	6.3µM*	-12%
O=C(NC(Cc1ccccc1)C(=O)N1CCN(c2ccccc2O)CC1)c1ccccc1 (centres undefined)	?	/	-20%	-11	?	-12%	/	/
Clc1ccc2c(NCc3ccccc3)ccnc2c1	5.6µM*	22%	?	-74*	-4%	-12%	10µM*	?
CN(C)C(=O)Oc1ccc(Cl)c2cccnc12	1%	-1%	14%	-38	0%	7%	/	/
Cc1ccc(NC(=O)c2cc3ccccc3oc2=O)cc1S(=O)(=O)N(C)C	-9%	6%	?	/	-7%	-13%	/	/
SMILES	HCV inh	FBPA Giardia inh	FMDV antiviral	HCMV inh	VACV mCherry inh	VACV Venus inh	HCV inh confirm	HCV cytotox
COc1ccc(/C=C2\SC(=O)N(CCNC(=O)C3=COCCO3)C2=O)cc1	?	/	38%	26	?	?	/	/
Cc1ccc(C(=O)OCC(=O)NCc2ccc(Cl)cc2Cl)o1	0%	/	13%	-9	/	/	/	/
COc1ccc(NC(=O)N(C(C)C)C2CCN(C(C)=O)CC2)c(OC)c1	/	/	-6%	?	-10%	-7%	/	/
COc1ccc(-c2nc(CN3CCN(c4ncnc5ccccc45)CC3)c(C)o2)c(OC)c1	5µM*	0%	20µM*	-82*	/	/	5µM*	7.9µM*
O=C(Nc1cccc(NC(=O)c2ccc(-c3ccc(Br)cc3)o2)c1)c1ccco1	6.3µM*	-1%	-10%	?	/	/	7µM*	17%
COc1ccccc1/C=N/n1cnnc1	?	-2%	-19%	-14	-9%	-2%	/	/
O=C(CSc1nc2nn(-c3ccccc3)c(=O)c-2c2n1CCCCC2)Nc1ccccc1[N+](=O)[O-]	?	/	15%	-36	-17%	?	14µM*	35%
COc1cccc(C(=O)Nc2ccc3nc(N4CCOCC4)cc(C)c3c2)c1	?	-2%	-9%	-9	-8%	-5%	2.8µM*	17%
Cc1ccc(NC(c2cccc(Cl)c2)c2nnc(-c3ccccc3)o2)cc1F (centres undefined)	/	/	11%	11	0%	2%	/	/
Oc1ccc(Br)cc1-c1nc2cnccn2c1NC1CCCCC1	?	-7%	/	?	-9%	-26%	/	/
COCC(=O)Nc1cc(C(=O)N2CCN(c3ccccc3)C(=O)C2)cc2nc(-c3ccccc3)n(C)c12	/	/	0%	/	-13%	-5%	/	/
Fc1ccc(C(c2nnnn2Cc2cccs2)N2CCN(C3CCCC3)CC2)cc1 (centres undefined)	?	-3%	?	-9	?	-32%	-12%	-17%
